# Measurements: PubChem BioAssay (EPA / NIEHS)
# Records with an inconclusive call do not appear. Activity calls are given as the source filed them. How the source made its calls: active means hit-call score of the fitted dose curve at least 0.9, where 1 is the maximum; inconclusive means response in the unintended direction; inactive means score below 0.9.
# Assay: ACEA_AR_agonist_AUC_viability: ACEA Biosciences xCELLigence Real-Time Cell Analysis on Androgen Receptor Agonism for Viability (AID 2283775);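 on AC50: viability read 80 hours after compound addition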
# Procedure, shortened: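 Read-out is area under the impedance curve at 80 h post-dose in 22Rv1 cells, with DMSO as baseline and signal loss taken as reduced viability. Compounds ran in duplicate from 100 uM final.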
Structure (SMILES),outcome,AC50
C=C(C)C#N,inactive,
CCC[CH2][Sn]([Cl])([Cl])[Cl],inactive,
CC(C#N)CCC#N (centres undefined),inactive,
COP(=O)(OC)OC,inactive,
CCC[CH2][Sn]([CH2]CCC)([CH2]CCC)[O]C(=O)c1ccccc1,,4.45 µM (active)
CC(C)OC(=O)Nc1ccccc1,inactive,
C=CCc1ccc(OC)cc1,inactive,
Fc1ccc(C2(Cn3cncn3)OC2c2ccccc2Cl)cc1 (centres undefined),inactive,
COc1cc(OC)nc(NC(=O)NS(=O)(=O)c2ncccc2C(=O)N(C)C)n1,,1.74 µM (active)
O=C1C2(Cl)C3(Cl)C4(Cl)C(Cl)(Cl)C5(Cl)C3(Cl)C1(Cl)C5(Cl)C24Cl (centres undefined),,7.07 µM (active)
N#CN=C(N)N,inactive,
C=C(C)C(=O)[O][Sn]([CH2]CCC)([CH2]CCC)[CH2]CCC,,1.43 µM (active)
O=C1CCCN1,inactive,
Cl/C=C\C[N+]12CN3CN(CN(C3)C1)C2,inactive,
O=[N+]([O-])c1ccc(O)c([N+](=O)[O-])c1,,50 µM (active)
O=c1[nH]c(=O)[nH]c(=O)[nH]1,inactive,
CCCCOCCOC(C)=O,inactive,
O=C(Cc1ccccc1)c1ccccc1,inactive,
BrCCBr,inactive,
CC(=O)C=C(C)C,inactive,
Cl/C=C/Cl,inactive,
CCN1CCC2(CC1)COc1cc3c(cc12)N(C(=O)c1ccc(-c2ccc(-c4nnc(C)o4)cc2C)cc1)CC3,,9.92 µM (active)
O=C(OC1CCCCC1)c1ccccc1C(=O)OC1CCCCC1,inactive,
NC(=O)O,inactive,
